# In article PMC5540273 (PLoS ONE, 2017):
# Tests used:
# Conditions in all cases: concentration: 1 μM, replicates: in singlicate; n = 1
# WNK4 = tested on: WNK4
# YANK1 = tested on: T1, YANK1
# T1 construct: gene STK32A
# YANK2 = tested on: T2, YANK2
# T2 construct: gene STK32B
# YANK3 = tested on: T3, YANK3
# T3 construct: gene STK32C
# YES = tested on: T4, YES
# T4 construct: gene YES1
# YSK1 = tested on: T5, YSK1
# T5 construct: gene STK25
# YSK4 = tested on: T6, YSK4
# T6 construct: gene MAP3K19
# ZAK = tested on: ZAK
# ZAP70 = tested on: ZAP70
# p38-alpha = tested on: T7, p38-alpha
# T7 construct: gene MAPK14
# 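Also: KINOMEscan kinase panel screen.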
SMILES,%Inh (WNK4) [%],%Inh (YANK1) [%],%Inh (YANK2) [%],%Inh (YANK3) [%],%Inh (YES) [%],%Inh (YSK1) [%],%Inh (YSK4) [%],%Inh (ZAK) [%],%Inh (ZAP70) [%],%Inh (p38-alpha) [%]
NC(=O)c1sc(-n2cnc3ccccc32)cc1OCc1ccccc1F [GSK1024306],0,0,0,0,0,0,2,0,0,93.4
Cc1cccc(-c2nc(Nc3ccc4[nH]nnc4c3)c3ccccc3n2)n1 [GW867587],0,0,0,1,0,0,0,0,0,0
CCn1c(-c2ccncc2)nc2cnccc21 [SB-735216],22,0,4,7,16,0,74,23,0,0
O=C(Nc1n[nH]c2nc(-c3ccco3)c(Br)cc12)c1ccc(CN2CCCC2)cc1.O=C(O)[C@H](O)[C@@H](O)C(=O)O [SB-742352],0,0,0,0,1,0,49,29,0,0
Cl.c1ccc(Cn2ncc3cc(Nc4ncnc5ccccc45)ccc32)cc1 [GW273749],0,6,0,0,16,17,30,0,0,10
COc1ccc(Nc2nccc(N3CCC(NC(=O)c4cccc(NC(C)=O)c4)C3)n2)cc1 (stereo not drawn) [GSK1379732],100,22,0,20,0,11,5,10,0,30
Fc1cccc(COc2ccc(Nc3ncnc4nn5ccccc5c34)cc2Cl)c1 [GW689066],23,0,0,6,13,1,3,4,0,11
Cl.Cn1ccc(-c2cccc(Nc3ccnc4cc(-c5nccs5)ccc34)c2)n1 [GW525701],66,0,10,0,21,17,41,0,74,9
Fc1cccc(COc2ccc(Nc3ncnc4cc[nH]c34)cc2Cl)c1,28,26,0,9,20,0,18,0,0,0
C[C@H]1CC[C@@H](C(=O)Nc2ccccc2)CN1c1cc(-c2ccc3c(N)n[nH]c3c2)nc(N)n1 [GSK2283293],28,13,0,4,10,0,16,2,0,0
Oc1ccc2ncnc(Nc3ccc(OCc4ccccc4)cc3)c2c1 [GI262866],14,0,0,15,0,0,7,18,0,0
CS(=O)(=O)CCNCc1nc(-c2ccc3ncnc(Nc4ccc(OCc5cccc(F)c5)c(Cl)c4)c3c2)cs1.Cl [GW583340],0,0,0,0,3,0,17,91.6,0,18
COc1ccc(NC(=O)c2ccc(-c3cc(-c4nnc(C)o4)ccc3C)cc2)cc1 [GW595885],34,16,7,0,16,0,34,2,0,97.7
Cc1ccc(NC(=O)c2cccc(C#N)c2)cc1-c1ccc(C(=O)Nc2ccncc2)cc1 [GSK1398463],3,14,0,11,24,9,64,12,0,47
CC(C)(C)OC(=O)NC1CCCN(c2cc(-c3ccc4c(N)n[nH]c4c3)nc(N)n2)C1 (stereo not drawn) [GSK2286096],12,10,0,0,1,2,20,0,0,0
CCCc1ccc(S(=O)(=O)NC2CCN(c3ccnc(Nc4ccc(OC)cc4)n3)C2)cc1 (stereo not drawn) [GSK1379737],45,0,0,16,5,0,30,8,0,10
COc1cc2ncnc(Nc3ccc(OCc4ccccc4Br)c(Cl)c3)c2cc1OC.Cl [GI261590],52,0,0,21,31,0,33,33,19,63

SMILES,%Inh (WNK4) [%],%Inh (YANK1) [%],%Inh (YANK2) [%],%Inh (YANK3) [%],%Inh (YES) [%],%Inh (YSK1) [%],%Inh (YSK4) [%],%Inh (ZAK) [%],%Inh (ZAP70) [%],%Inh (p38-alpha) [%]
Nc1n[nH]c2nnc(-c3ccccc3)cc12 [SB-517389],0,13,0,21,16,0,75,24,0,0
Nc1nc(-c2ccc3c(N)n[nH]c3c2)cc(N2CCC[C@@H](C(=O)Nc3ccccc3)C2)n1.O=C(O)C(F)(F)F.O=C(O)C(F)(F)F [GSK2288359],0,4,0,0,0,5,9,3,0,0
CSc1nn2c(=O)cc(N3CCOCC3)nc2n1Cc1cccc(Cl)c1Cl [GSK2347225],0,16,7,19,31,12,0,0,0,0
CC(C)(C)c1ccc(-n2cnc3c(N)ncnc32)cc1 [SKF-97263],0,0,11,11,6,0,15,10,0,0
O=c1cc(N2CCOCC2)nc2n(Cc3cccc(Cl)c3)ccn12 [GSK2296823],0,0,0,18,23,10,19,0,0,0
CN1c2ccc(-c3ccc(C(=O)NCCO)cc3)cc2-c2[nH]ncc2S1(=O)=O,0,0,0,0,12,13,8,20,0,0
Cl.Fc1ccccc1COc1ccc(Nc2ncnc3ccc(-c4nnc(C(F)(F)F)o4)cc23)cc1Cl [GW424170],0,3,0,3,5,0,0,1,0,0
O=C(c1ccc(-c2cc(-c3c[nH]nc3-c3ccccn3)ccn2)cc1)N1CCCC1 [GW792479],14,0,13,0,0,0,0,28,2,7
COc1cc2c(Nc3cccc(NC(=O)c4ccccc4)c3)ncnc2cc1OCCCN1CCOCC1 [GSK223810],0,7,0,2,15,12,36,0,0,81
CNc1nccc(-c2c(-c3ccc(F)cc3)ncn2C2CCN(C)CC2)n1 [SB-222903],9,0,17,6,0,0,7,0,0,98.6
c1ccc(-c2ccc3c(-c4ccnc(Nc5ccc6c(c5)OCCO6)n4)cnn3n2)cc1 [GW818941],0,0,13,0,5,0,0,10,20,0
Cc1cc(N2CCC(NS(=O)(=O)c3ccc(F)cc3)CC2)nc(Nc2cccc(C#N)c2)n1.O=C(O)C(F)(F)F [GSK1653537],0,2,1,29,0,22,0,0,0,0
FC(F)(F)c1ccc(-c2cc(-c3c[nH]nc3-c3ccccn3)ccn2)cc1 [GW599550],42,98.8,10,0,6,20,28,24,0,28
CCc1nc(-c2cccc(N(C)S(=O)(=O)c3ccccc3)c2)c(-c2ccnc(Nc3ccc(N4CCN(C(C)=O)CC4)nc3)n2)s1 [GSK1645895],0,5,18,11,33,26,29,83,0,60
Cn1ccc2ncnc(Oc3ccc(NC(=O)Nc4cccnc4)c(Cl)c3)c21,0,0,13,7,0,0,0,3,0,14
CN1CCC(n2cnc(-c3ccc(F)cc3)c2-c2ccnc(NC3CCNCC3)n2)CC1 [SB-229482],0,0,2,1,0,0,0,4,0,89
